Compounds with a hit are over-represented: about 0.34% of the library has one in this group of screens.
Vif-APOBEC3G blk: inhibitors of Vif-APOBEC3G interaction | 0.076% of 410,000 active | Potency, µM (titrated, usually from 46.1 µM), without a hit: at the highest dose activity, negative = active, most hits filed as inhibitors | AID 602310 | HeLa A3G-eYFP + Vif (tagged APOBEC3G with the HIV-1 protein that degrades it), YFP fluorescence, overnight | Q9HC16; also: % is scaled to controls: 0 for no effect and ±100 for the full control effect; nearly all actives have a fitted effect of over 60% in size
Target sequence (Q9HC16 whole entry, looked up): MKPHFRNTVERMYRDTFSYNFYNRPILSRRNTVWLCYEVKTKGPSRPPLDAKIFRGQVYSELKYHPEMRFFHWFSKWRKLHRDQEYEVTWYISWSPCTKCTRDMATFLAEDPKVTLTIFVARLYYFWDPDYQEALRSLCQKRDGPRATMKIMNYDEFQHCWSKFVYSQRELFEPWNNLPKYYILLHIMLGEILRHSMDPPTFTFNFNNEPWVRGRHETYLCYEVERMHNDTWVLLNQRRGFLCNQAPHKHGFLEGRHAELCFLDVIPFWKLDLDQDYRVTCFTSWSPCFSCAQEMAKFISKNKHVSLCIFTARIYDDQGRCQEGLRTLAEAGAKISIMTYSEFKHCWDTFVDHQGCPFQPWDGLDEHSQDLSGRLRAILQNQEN
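Read-out is eYFP fluorescence (Ex 488/Em 500-530) from Vif-expressing HeLa A3G-eYFP cells; more signal means A3G escaped Vif-mediated degradation. Cells plated overnight, compound pinned in, incubated overnight at 37 deg C.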
Vif-APOBEC3F blk: Vif-A3F binding inhibition. HeLa A3F-eYFP + Vif (tagged APOBEC3F with the HIV-1 protein that degrades it), YFP fluorescence increase. Potency, µM (series often up to 46.1 µM), for inactives: top-dose activity, negative = active. 0.2% of 390,000 active. AID 602313; also: % of control where 0% means no effect; nearly all actives have a fitted effect of over 65% in size
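Fluorescence increase (Ex 488/Em 500-530) after overnight compound treatment at 37 deg C flags inhibition of Vif-driven A3F-eYFP loss in stable HeLa A3F-eYFP/Vif cells seeded overnight beforehand.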
Epigenetic reg: regulators of epigenetic silencing causing reporter derepression in mouse cells | murine LDR cells, GFP reporter derepression, 30 h | Potency, µM (series often up to 53.9 µM), without a hit: at the highest dose GFP activation, hits mostly activators | 0.2% of 280,000 active | AID 1865; also: % of control where 0% means no effect; nearly all actives have a fitted effect of over 60% in size
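GFP-positive cell count by laser-scanning cytometry (objects 20–120 um) after 30 h, 37 C compound exposure of murine LDR cells; reporter is CMV-GFP integrated at a silenced locus, inducible by HDAC or DNMT inhibitors.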
Active calls of the source: *; ? = inconclusive; . = not tested or not shown. Calls follow the shape of the dose curve; as a rule, active = well fitted curve in the direction sought with a large enough effect; inconclusive = small, poorly fitted or top-dose-only effect, or another doubt; inactive = no such curve, though single readings can be large; an effect the other way counts as inactive or inconclusive. Potency is read from the fitted curve at half-maximal effect.

SMILES | Vif-APOBEC3G blk | Vif-APOBEC3F blk | Epigenetic reg
O=c1c2oc3ccccc3c2n(Cc2cccc(C(F)(F)F)c2)c(=O)n1Cc1ccc2c(c1)OCO2 | -2% | -7% | 4%
Cc1ccc(C2=Nc3ccccc3N(CC(=O)Nc3ccccc3C)C(=O)C2)cc1C | -9% | ? | 16%
COc1cc(/C=C(\C#N)c2nc(-c3cc4ccccc4oc3=O)cs2)ccc1O | 1% | ? | 4.5µM*
O=C(Oc1c(CN2CCOCC2)cc(Cl)c2cccnc12)c1ccc(F)cc1 | 3% | 3% | ?
OC1=C(O)c2nc3cc(F)ccc3nc21 | 1% | 4% | 2%
O=C(/C=C/c1ccc(C(F)(F)F)cc1)OC(C(=O)NC1CC1)c1ccccc1 (stereo not given) | 0% | . | .
O=C1c2ccccc2-c2onc3c(N4CCN(C5CCCCC5)CC4)cc(NCCO)c1c23 | ? | ? | -5%
Cc1cccc(NC(=O)c2ccc(NCCc3ccccc3)c([N+](=O)[O-])c2)c1 | -17% | ? | 18µM*
CCCn1c(C2CCCN2c2nc(-c3cccc(Br)c3)cs2)nc2ccccc21 (stereo not given) | -3% | 10µM* | .
CCOC(=O)c1c(NC(=O)c2ccccc2Cl)sc2c1CCc1ccccc1-2 | 0% | 9% | 7%
CC(=O)N/N=C/c1cc(C)n(-c2ccc(Br)cc2)c1C | -7% | 5% | 0%
Cc1ccc2nccnc2c1 | -15% | . | .
Cc1ccc(-c2csc(N3CCC[C@@H]3C(=O)NCCn3c(C(F)(F)F)nc4ccccc43)n2)cc1 | -4% | -2% | .
COc1cc(C(=O)OCC(=O)Nc2ccc(N3CCOCC3)cc2)ccc1OCC(C)C | 7.9µM* | ? | .
CCOC(=O)c1c(NC(C)=O)c2c3c(sc2n1Cc1cccc(Cl)c1)CCCC3 | . | . | 15%
CCOC(=O)c1ccc(NC(=O)CCCc2nc(-c3ccccc3Cl)no2)cc1 | -2% | 5% | -2%
CN(C)c1ccc(/C=C/c2ccnc3ccccc23)cc1O | 11µM* | . | .
Cc1c(Cl)ccc2sc(N3CCN(C(=O)C4CC4)CC3)nc12 | 4% | 1% | 5%
COc1cc(/C=C2\C(=N)N3N=C(S(C)(=O)=O)SC3=NC2=O)ccc1OC(=O)c1ccco1 | -1% | 7.1µM* | .
CCc1ccc(NC(=O)CC2C(=O)N(c3cccc(C)c3)C(=O)N2Cc2cccc(OC)c2)cc1 (stereo not given) | 4% | 10% | -2%
O=C(N/N=C\C=C\c1ccc([N+](=O)[O-])o1)c1cccs1 | 10µM* | ? | .
Cc1cc(N/N=C/c2ccc([N+](=O)[O-])o2)nc2ccccc12 | 11µM* | ? | 6.3µM*
O=S(=O)([N-]c1nc2ccccc2nc1-[n+]1ccc(-c2ccncc2)cc1)c1ccccc1 | -3% | 3.5µM* | 19%
CCCC(=O)NC(c1cccs1)c1cc(Cl)c2cccnc2c1O (stereo not given) | -1% | 0% | ?
COc1ccccc1CNC(=O)c1ccc(-c2nc(CS(=O)c3ccc(C)cc3)c(C)o2)cc1 (stereo not given) | 0% | -12% | 2%
SMILES | Vif-APOBEC3G blk | Vif-APOBEC3F blk | Epigenetic reg
O=C(Cn1nc(-c2ccccc2)c2cnc3ccccc3c21)Nc1ccccc1 | -5% | 1% | 6%
O=[N+]([O-])c1ccc(NN=Cc2ccc(O)cc2)nc1 | 2% | 1% | .
O=C(Cc1ccc(OCCC2CCCCC2)cc1)NO | 1% | . | .
CC(=O)c1ccc(N2CCN(C(=O)c3cn(C)c(=O)c4c3c3ccccc3n4C)CC2)cc1 | -11% | 3% | -1%
Cc1ccccc1NC(=O)/C=C/c1cccs1 | -1% | 3% | 5%
O=C1CC(c2ccccc2)Cc2[nH]c(=O)c(-c3nc(-c4ccc(Cl)cc4)cs3)cc21 (stereo not given) | ? | -12% | 3%
CCCOc1ccccc1C(=O)Nc1ccc(-c2nc3ccc(C)cc3s2)cc1 | 2% | 0% | -1%
COc1ccc(NC(=O)c2cn3c4c(ccc(Cl)c4c2=O)OC(C)C3)cc1OC (stereo not given) | 2% | ? | 18µM*
Cc1cc(C)c(NC(=O)Cn2c(=O)n(Cc3ccc(C(=O)NCc4ccco4)cc3)c(=O)c3sccc32)c(C)c1 | 8.9µM* | ? | ?
COc1ccc(CCNC(=O)c2ccc3c(c2)CCN3S(=O)(=O)c2ccc(Cl)cc2)cc1 | 4% | -4% | 0%
COc1ccc2nc(N3C(=O)CNC3=S)sc2c1 | -3% | 1% | ?
Cc1cc(C)c2c(/C=C/c3ccc(N(C)C)cc3)ccnc2c1 | -1% | . | .
O=C(Nc1ccc([N+](=O)[O-])cc1)C(Cc1ccccc1)N1C(=O)c2cccc3cccc(c23)C1=O (stereo not given) | 10µM* | ? | 1%
NNC(=S)Nc1c(F)cc(F)cc1Br | 0% | 11µM* | -1%
COc1ccc(C(=O)Oc2c(CN3CCOCC3)cc(Cl)c3cccnc23)cc1 | -12% | 0% | 7.1µM*

Compound activity: PubChem BioAssay, National Center for Advancing Translational Sciences (NCATS)
